These results are taken from PubChem BioAssay (NCI).

Compounds without any hit were thinned out: in the full panel of roughly 83,000, 20% have a hit.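 Percent growth is the endpoint: 0 to 100 indicates growth inhibition (40 means 60% inhibition), 0 means no net growth, and negative values indicate cell death.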 Values without a mark were called inactive. Calls of active or inactive are those of the source. The calls were made as follows: active = growth percent below 10; inactive = the rest. Where a SMILES comes first, the peptide text is derived from it. [ ]: non-standard residue; d: D form. ξ: configuration not given here. ξD = NC(CC(=O)O)C(=O)O

Experiment in all cases: NCI-60 one-dose screen, 48 h (100 = growth as untreated, 0 = no growth, -100 = all killed)
What all share (details): 10 µM unless noted

The test system of test [1] is BT-549 breast.
The subject of test [2] is MDA-MB-435 melanoma.
Test [3] concerns SW-620 colon.
Test [4] concerns MCF7 breast.
The subject of test [5] is HCT-116 colon.
For test [6], the system named is HCC-2998 colon.
The subject of test [7] is KM12 colon.
Test [8] has as its system T-47D breast.

For `O=C(/C(Cl)=N/O)c1ccc(-c2ccccc2)cc1`, the growth in test [1] is 94.7%; in test [2], 114%; in test [3], 110%; in test [4], 89.5%; in test [5], 113%; in test [6], 105%. Also, the growth in test [7] was 108%.

As to `O=C/C=C/c1ccc([N+](=O)[O-])cc1`, the growth in test [1] is 116%; in test [2], 108%; in test [3] it was 106%; in test [4] it was 90.3%; in test [5] it was 80.6%; in test [6] it was 95.8%. Also, the growth in test [7] was 101%.

For the compound `O=[N+]([O-])c1ccc2c(c1)Cc1ccccc1-2`, the growth in test [8] is 94%; in test [2], 99.4%; in test [3], 95.8%; in test [4], 94.8%; in test [5], 91.3%; in test [7] it was 98.3%.

Take `O=[N+]([O-])c1ccc(Oc2ccccc2Cl)c([N+](=O)[O-])c1`: the growth in test [2] is 81.5%; in test [3], 39.9%; in test [4] it was 89.4%; in test [5] it was 88.2%; in test [6], 112%; in test [7] it was 89.2%.

For `CCCCCCCCC(=O)OCCCC(CCC(CCC1CCCO1)OC(=O)CCCCCCCC)OC(=O)CCCCCCCC` (stereo unspecified), the growth in test [1] was 92.7%; in test [2], 104%; in test [3], 99.8%; in test [4], 100%; in test [5] it was 92.4%; in test [6], 123%. Moreover, the growth in test [7] was 103%.

Turning to `Nc1nc2ncc(CNc3ccc(C(=O)NC(CCC(=O)NC(CCC(=O)NC(CCC(=O)NC(CCC(=O)NC(CCC(=O)O)C(=O)O)C(=O)O)C(=O)O)C(=O)O)C(=O)O)cc3)nc2c(=O)[nH]1` (stereo unspecified), the growth in test [1] was 106%; in test [2], 111%; in test [3] it was 105%; in test [4], 98.7%; in test [5] it was 103%; in test [6], 117%. Besides, the growth in test [7] was 101%.

For the compound `O/N=C1\c2ccccc2-c2ccc(F)cc21`, the growth is 97.4% in test [1]; 114% in test [2]; 112% in test [3]; 25.6% in test [4]; 98.3% in test [5]; 95.1% in test [6].

Take `NCC(=O)NC(CC(=O)O)C(=O)O` (stereo unspecified) (H-Gly-[ξD]-OH): the growth in test [1] was 102%; in test [2] it was 99.5%; in test [3], 98.9%; in test [4] it was 100%; in test [5], 106%; in test [6] it was 110%. Further, in test [7], the growth is 107%.

As for `Nc1nc(-c2ccccc2)nc(N)c1N=O`, the growth was 56.3% in test [1]; 46.7% in test [2]; 1.65% (active) in test [3]; 33% in test [4]; 51.6% in test [5]; 58.8% in test [7].

Turning to `Oc1c(C(Nc2ccccc2)c2ccccc2)ccc2cccnc12` (stereo unspecified), the growth is 49.8% in test [1]; 23.8% in test [2]; 45.1% in test [3]; 16.3% in test [4]; 19.3% in test [5]; 44.9% in test [6]. For the same compound, the growth in test [7] was 32.5%.

In the case of `Fc1ccc(NCCS)cc1`, the growth is 103% in test [8]; 107% in test [2]; 102% in test [3]; 111% in test [5]; 96.7% in test [6]; 98.3% in test [7].

For `Oc1ccc(Cl)cc1Cc1cc(Cl)ccc1O`, the growth is 37.1% in test [1]; 36.7% in test [2]; 26.9% in test [3]; 31.9% in test [4]; 2.45% (active) in test [5]; 72.5% in test [7].

Take `CCOC(=O)C1=C(C(=O)c2ccccc2)C(c2cccc([N+](=O)[O-])c2)C(C(=O)c2ccccc2)=C(C(=O)OCC)N1`: the growth in test [1] is 89.9%; in test [2], 91.6%; in test [3], 70.2%; in test [4], 13%; in test [5], 37.5%; in test [6], 105%. Further, in test [7], the growth is 75.8%.

Consider `O=[N+]([O-])/C(=C/c1ccccc1)c1ccccc1`, for which the growth in test [1] was 93%; in test [2], 107%; in test [3], 107%; in test [4] it was 97.4%; in test [5], 96.5%; in test [6], 94.1%. Besides, the growth in test [7] is 107%.

For the compound `COc1cc(NC(=O)C2=C(C)NC(C)=C(C(=O)Nc3cc(OC)c(Cl)cc3OC)C2c2cccc([N+](=O)[O-])c2)c(OC)cc1Cl`, the growth in test [1] was 36.9%; in test [2], 9.7% (active); in test [3], 46.4%; in test [4], 14.5%; in test [5], 23.9%; in test [6] it was 15.6%. The growth in test [7] is 18.3%.

Regarding `CCOC(=O)c1c(C)[nH]c2ccc(O)cc12`, the growth in test [2] is 100%; in test [3] it was 105%; in test [4], 83.4%; in test [5], 103%; in test [6], 107%; in test [7], 86.4%.

Consider `O=C(Cc1nc2cc(Cl)c(Cl)cc2nc1CC(=O)c1ccccc1)c1ccccc1`, for which the growth is 52% in test [1]; 67.4% in test [2]; 92.6% in test [3]; 56.8% in test [5]; 92.8% in test [6]; 77.3% in test [7].

For the compound `CC(C)(C)CC(C)(C)c1ccc(OCCOCCSC(=N)N)cc1`, the growth is 28% in test [1]; -64.8% (active) in test [2]; -2.39% (active) in test [3]; 4.55% (active) in test [4]; -65% (active) in test [5]; 36.9% in test [7].

As to `N#C/C(=N\Nc1ccc(Cl)cc1)C(=O)C1CC1`, the growth in test [1] was 40.2%; in test [2] it was 41%; in test [3] it was 63.1%; in test [4], 51.7%; in test [5], 63.9%; in test [7] it was 56.2%.

For `CCSc1nc2ccccc2o1`, the growth in test [8] is 106%; in test [2] it was 111%; in test [3], 106%; in test [4] it was 99.5%; in test [5] it was 111%; in test [7] it was 108%.

With `Oc1ccc2ccccc2c1N=Nc1ccccn1`, the growth in test [8] is 12.7%; in test [2] it was 49.9%; in test [4], 0.0702% (active); in test [5] it was 1.41% (active); in test [7], 34.4%.

In the case of `COc1ccc2nc3cc(Cl)ccc3c(NCCCCCN3CCCCC3)c2c1`, the growth in test [1] was 19%; in test [2], -92% (active); in test [3], -27.4% (active); in test [4] it was -33.5% (active); in test [5], -61.5% (active); in test [7], -12.8% (active).

In the case of `OC(c1cc2ccc(C(F)(F)F)cc2c2cc(C(F)(F)F)ccc12)C1CCCCN1` (stereo unspecified), the growth in test [8] was -90.5% (active); in test [2], -100% (active); in test [3], -100% (active); in test [5] it was -86.5% (active); in test [6] it was -86.7% (active); in test [7], -97.3% (active).

Consider `O=C(Cc1nc2cc(Cl)c(Cl)cc2nc1CC(=O)c1cccnc1)c1cccnc1`, for which the growth was 2.99% (active) in test [1]; 75.9% in test [2]; 90.3% in test [3]; 29.6% in test [4]; 52.7% in test [5]; 115% in test [6]. For the same compound, the growth in test [7] was 85.9%.

Regarding `CCCCCCCCCCCC[S+](C)CC(=O)[O-]` (stereo unspecified), the growth in test [1] is -29.2% (active); in test [2], 47.2%; in test [3], 69.9%; in test [4], 58.2%; in test [5] it was 45.5%; in test [6] it was 34.4%. In test [7], the growth is 30.7%.

For `NNc1cccc([N+](=O)[O-])c1`, the growth was 93.6% in test [1]; 86.8% in test [2]; 63.2% in test [3]; 106% in test [4]; 70.4% in test [5]; 52.5% in test [7].

`CN(C)CC(C)(CN(C)C)C(=O)/C=C/c1c(Cl)cccc1Cl`: the growth in test [1] was 51.1%; in test [2] it was 13.1%; in test [3], 4.63% (active); in test [5], -41.2% (active); in test [6] it was 37.2%; in test [7] it was -25.7% (active).

For `Cc1cc2nc(CC(=O)c3ccncc3)c(=O)[nH]c2cc1C`, the growth in test [1] is 88.9%; in test [2] it was 107%; in test [3], 103%; in test [4], 88.5%; in test [5], 88.5%; in test [6], 102%. Besides, the growth in test [7] was 103%.

For the compound `CN(Cc1ccccc1)c1ccc(SC#N)cc1`, the growth is 43.9% in test [1]; 94.7% in test [2]; 85.3% in test [3]; 76.3% in test [4]; 39.5% in test [5]; 89.8% in test [6]. Further, in test [7], the growth is 40.4%.
